Read-out in test [1]: Tissue Factor, F3 (gene 2152)
In words: BSK_CASM3C_TissueFactor: BioMAP Diversity Plus: CASM3C Assay for Tissue Factor Biomarker Activity (AID 2283052).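 Note: cell surface tissue factor protein level read by ELISA.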 The note with it: primary human coronary artery smooth muscle cells; actives raise or lower the signal.

Read-out in test [2]: Interferon-gamma inducible Protein 10 (IP10), CXCL10 (gene 3627)
The experiment in a line: BSK_hDFCGF_IP10: BioMAP Diversity Plus: hDFCGF Assay for Interferon-gamma inducible Protein 10 (IP10) Biomarker Activity (AID 2283053). Conditions: primary human foreskin fibroblasts; actives raise or lower the signal. The method, boiled down: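 Human foreskin fibroblast primary cells (hDFCGF system) were dosed with chemical and assayed at 24 h; IP-10 measured by ELISA. Activity fitted bidirectionally relative to DMSO negative control as baseline.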

Read-out in test [3]: Urokinase-type plasminogen activator receptor (uPAR), PLAUR (gene 5329)
The experiment in a line: BSK_CASM3C_uPAR: BioMAP Diversity Plus: CASM3C Assay for Urokinase-type plasminogen activator receptor (uPAR) Biomarker Activity (AID 2283054).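 Note: cell-surface uPAR protein level quantified by ELISA.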 Conditions: primary human coronary artery smooth muscle cells; actives raise or lower the signal.

Read-out in test [4]: Vascular cell adhesion molecule 1 (VCAM1), VCAM1 (gene 7412)
The experiment in a line: BSK_CASM3C_VCAM1: BioMAP Diversity Plus: CASM3C Assay for Vascular cell adhesion molecule 1 (VCAM1) Biomarker Activity (AID 2283055).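 Note: VCAM-1 protein level quantified by ELISA on the cells.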 Conditions: primary human coronary artery smooth muscle cells; actives raise or lower the signal.

Read-out in test [5]: Collagen III, COL3A1 (gene 1281)
In words: BSK_hDFCGF_CollagenIII: BioMAP Diversity Plus: hDFCGF Assay for Collagen III Biomarker Activity (AID 2283056). The note with it: primary human foreskin fibroblasts; actives raise or lower the signal. The method, boiled down:
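Human foreskin primary fibroblasts were exposed to test chemicals for 24 h, after which collagen III was quantified by ELISA. Activity was fitted bidirectionally against DMSO as negative control and baseline.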

Read-out in test [6]: Epidermal growth factor receptor (EGFR), EGFR (gene 1956)
In words: BSK_hDFCGF_EGFR: BioMAP Diversity Plus: hDFCGF Assay for Epidermal growth factor receptor (EGFR) Biomarker Activity (AID 2283057). Conditions: primary human foreskin fibroblasts; actives raise or lower the signal. The method, boiled down: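 Primary human foreskin fibroblasts were exposed to compound for 24 h, after which cell-surface EGFR was quantified by ELISA. Activity was fitted bidirectionally against the DMSO negative control as baseline.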

Read-out in test [7]: Interleukin-8 (IL8), CXCL8 (gene 3576)
The experiment in a line: BSK_hDFCGF_IL8: BioMAP Diversity Plus: hDFCGF Assay for Interleukin-8 (IL8) Biomarker Activity (AID 2283058). Conditions: primary human foreskin fibroblasts; actives raise or lower the signal. The method, boiled down: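 hDFCGF human dermal fibroblasts; 24 h chemical exposure; IL-8 by ELISA; bidirectional curve fit vs DMSO baseline; gain or loss of signal scored.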

Test [8] in a line: BSK_hDFCGF_Proliferation: Cell Proliferation Assessment in the BioMAP Diversity Plus: hDFCGF Assay (AID 2283059).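 Note: curves fitted for both rise and fall of signal versus DMSO baseline.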 Conditions: primary human foreskin fibroblasts. The method, boiled down:
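Total protein read at 560 nm after 0.1% SRB staining of TCA-fixed human skin fibroblasts, […]. Activity is fitted in both directions relative to DMSO as baseline.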

Read-out in test [9]: Macrophage colony-stimulating factor (MCSF), CSF1 (gene 1435)
In words: BSK_hDFCGF_MCSF: BioMAP Diversity Plus: hDFCGF Assay for Macrophage colony-stimulating factor (MCSF) Biomarker Activity (AID 2283060). The note with it: primary human foreskin fibroblasts; actives raise or lower the signal. In a few lines:
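Human foreskin primary fibroblasts were treated with test chemical for 24 h, and M-CSF was then measured by ELISA. Data were fitted bidirectionally against DMSO as the negative control and activity baseline.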

The nature of test [10]: BSK_hDFCGF_SRB: Viability Assessment in the BioMAP Diversity Plus: hDFCGF Assay (AID 2283061).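 Note: cells exposed to compound for 24 h before the read.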 The note with it: primary human foreskin fibroblasts. In a few lines: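 Human foreskin primary fibroblasts were treated with compound and assessed 24 h after dosing. Total protein was measured by sulforhodamine B staining (0.1% SRB after 10% TCA fixation, 560 nm read) as a cytotoxicity marker, with bidirectional fitting against DMSO baseline.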

Read-out in test [11]: TIMP metallopeptidase inhibitor 1 (TIMP1), TIMP1 (gene 7076)
In words: BSK_hDFCGF_TIMP1: BioMAP Diversity Plus: hDFCGF Assay for TIMP metallopeptidase inhibitor 1 (TIMP1) Biomarker Activity (AID 2283062). Conditions: primary human foreskin fibroblasts; actives raise or lower the signal. The method, boiled down:
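Primary human foreskin fibroblasts in the hDFCGF system were dosed with compound for 24 h, then TIMP-1 was measured by ELISA. Activity was fitted bidirectionally relative to DMSO control; parallel SRB staining assessed cytotoxicity.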

Read-out in test [12]: Monokine induced gamma interferon (MIG), CXCL9 (gene 4283)
The experiment in a line: BSK_hDFCGF_MIG: BioMAP Diversity Plus: hDFCGF Assay for Monokine induced gamma interferon (MIG) Biomarker Activity (AID 2283063). The note with it: primary human foreskin fibroblasts; actives raise or lower the signal. In a few lines: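 ELISA read-out of MIG from primary human dermal fibroblasts 24 h post-dosing. Gain or loss of signal fitted bidirectionally, DMSO as baseline.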

Read-out in test [13]: Matrix Metallopeptidase 1 (MMP1), MMP1 (gene 4312)
The experiment in a line: BSK_hDFCGF_MMP1: BioMAP Diversity Plus: hDFCGF Assay for Matrix Metallopeptidase 1 (MMP1) Biomarker Activity (AID 2283064). Conditions: primary human foreskin fibroblasts; actives raise or lower the signal. The method, boiled down: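 hDFCGF primary fibroblasts (human foreskin); chemical added; 24 h; MMP1 by ELISA; bidirectional fit vs DMSO.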

Read-out in test [14]: Vascular cell adhesion molecule 1 (VCAM1), VCAM1 (gene 7412)
In words: BSK_hDFCGF_VCAM1: BioMAP Diversity Plus: hDFCGF Assay for Vascular cell adhesion molecule 1 (VCAM1) Biomarker Activity (AID 2283065).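 For AC50: VCAM-1 protein level quantified by ELISA after 24 h chemical exposure.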 Conditions: primary human foreskin fibroblasts; actives raise or lower the signal. In a few lines: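 Primary human foreskin fibroblasts (hDFCGF system) were dosed with chemical and VCAM-1 was measured by ELISA 24 h later. Bidirectional curve fitting used DMSO as negative control and activity baseline.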

Read-out in test [15]: Plasminogen activator inhibitor-1 (PAI1), SERPINE1 (gene 5054)
The experiment in a line: BSK_hDFCGF_PAI1: BioMAP Diversity Plus: hDFCGF Assay for Plasminogen activator inhibitor-1 (PAI1) Biomarker Activity (AID 2283066). The note with it: primary human foreskin fibroblasts; actives raise or lower the signal. The method, boiled down: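 Human foreskin fibroblasts in the hDFCGF system were dosed with compound for 24 h; PAI-1 was quantified by ELISA. Bidirectional curve fitting used DMSO as negative control and baseline.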

Read-out in test [16]: Intercellular Adhesion Molecule 1 (ICAM1), ICAM1 (gene 3383)
In words: BSK_KF3CT_ICAM1: BioMAP Diversity Plus: KF3CT Assay for Intercellular Adhesion Molecule 1 (ICAM1) Biomarker Activity (AID 2283067). Conditions: primary human keratinocytes with fibroblasts; actives raise or lower the signal. The method, boiled down:
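Human keratinocyte plus foreskin fibroblast primary co-culture was exposed to chemical for 24 h. ICAM-1 was then quantified by ELISA, and the data were fit bidirectionally against DMSO as the negative control and baseline.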

Read-out in test [17]: Interferon-gamma inducible Protein 10 (IP10), CXCL10 (gene 3627)
The experiment in a line: BSK_KF3CT_IP10: BioMAP Diversity Plus: KF3CT Assay for Interferon-gamma inducible Protein 10 (IP10) Biomarker Activity (AID 2283068). The note with it: primary human keratinocytes with fibroblasts; actives raise or lower the signal. The method, boiled down: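 Human keratinocyte plus foreskin fibroblast primary co-culture exposed to test chemical for 24 h; IP-10 measured by ELISA. Concentration-response fitted bidirectionally against DMSO control as baseline.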

Test [18] in a line: BSK_KF3CT_SRB: Viability Assessment in the BioMAP Diversity Plus: KF3CT Assay (AID 2283069).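 Note: fitted for both signal gain and loss against DMSO baseline.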 The note with it: primary human keratinocytes with fibroblasts. In a few lines: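 Keratinocytes co-cultured with foreskin fibroblasts (human primary); chemical added, 24 h; fix 10% TCA, stain 0.1% SRB, A560. Bidirectional fit vs DMSO.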
Read-out in test [19]: Interleukin-1 alpha (IL1a), IL1A (gene 3552)
The experiment in a line: BSK_KF3CT_IL1a: BioMAP Diversity Plus: KF3CT Assay for Interleukin-1 alpha (IL1a) Biomarker Activity (AID 2283070). The note with it: primary human keratinocytes with fibroblasts; actives raise or lower the signal. In a few lines:
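Chemicals were dosed onto co-cultured human keratinocytes and foreskin fibroblasts, IL-1a was quantified by ELISA at 24 h, and activity was fitted in both directions relative to DMSO controls.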

Read-out in test [20]: TIMP metallopeptidase inhibitor 2 (TIMP2), TIMP2 (gene 7077)
In words: BSK_KF3CT_TIMP2: BioMAP Diversity Plus: KF3CT Assay for TIMP metallopeptidase inhibitor 2 (TIMP2) Biomarker Activity (AID 2283071). The note with it: primary human keratinocytes with fibroblasts; actives raise or lower the signal. In a few lines: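 Human primary keratinocyte/foreskin fibroblast co-culture dosed with chemical and sampled at 24 h. TIMP-2 levels quantified by ELISA; bidirectional fitting against DMSO negative control as baseline.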

Each structure is given as a SMILES string. The source made the active and inactive calls. Rule for the calls: active = hit-call score of the fitted dose curve at least 0.9, where 1 is the maximum; inactive = score below 0.9.

The record followed here is PubChem BioAssay (EPA / NIEHS).

`CCCSC(=O)N(CCC)CCC`: the result in test [1], in test [2], in [3], in test [4], in test [5] and in [6] was inactive. Besides, the result in test [7], in test [8], in test [9], in [10], in [11] and in test [12] was inactive. Further, the result in test [13], in test [14], in test [15], in [16], in test [17] and in test [18] was inactive. Besides, the result in [19] and in test [20] was inactive.

With `CCC12COCN1COC2`, the result in test [1], in test [2], in [3], in test [4], in [5] and in test [6] was inactive. Besides, the result in [7], in test [8], in [9], in test [10], in [11] and in test [12] was inactive. The result in test [13], in [14], in test [15], in [16], in test [17] and in [18] was inactive. Further, the outcome in test [19] and in [20] was inactive.

In the case of `[As]#[In]`, the outcome in test [1], in test [2], in [3], in test [4], in [5] and in [6] was inactive. Moreover, the outcome in [7], in test [8], in test [9], in test [10], in test [11] and in test [12] was inactive. In addition, the outcome in [13], in [14], in test [15], in test [16], in test [17] and in test [18] was inactive. In addition, the outcome in test [19] and in [20] was inactive.

`CC(C)(OOC(C)(C)c1ccccc1)c1ccccc1`: the AC50 (usually the midpoint of the concentration-response curve, whichever way the signal moves) in test [1] was 20 µM (active); in [2], 37.9 µM (active); in [5], 12.8 µM (active); in test [7], 36.2 µM (active); in test [8], 14.9 µM (active); in test [10] it was 29.1 µM (active). Moreover, the AC50 in test [12] was 20 µM (active); in [13] it was 38.1 µM (active); in test [14], 28.8 µM (active); in [15], 15.4 µM (active). In addition, the outcome in test [3], in [4], in [6], in test [9], in [11] and in [16] was inactive. Besides, the result in test [17], in test [18], in test [19] and in test [20] was inactive.

Take `CC(C)(C)C(O)(CCc1ccc(Cl)cc1)Cn1cncn1` (stereo not given): the outcome in test [1], in test [2], in test [3], in test [4], in test [5] and in test [6] was inactive. In addition, the outcome in test [7], in [9], in [10], in [11], in test [12] and in [13] was inactive. For the same compound, the result in test [14], in [15], in test [16], in test [17], in test [18] and in [19] was inactive. The outcome in test [20] was inactive. Also, the AC50 in test [8] was 0.299 µM (active).
